According to PubChem BioAssay (NCI):
The panel holds about 83,000 compounds, 20% with a hit somewhere; the sample as a whole holds those more often.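 Results are percent growth after 48 hours of single-concentration exposure. 100 means growth as in untreated cells, lower positive values show inhibition; negative values down to -100 show cell death.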 The source made the active and inactive calls. The calls were made as follows: active = growth percent below 10; inactive = the rest.

These molecules were tested on SF-295 CNS (assay: NCI-60 one-dose screen, 48 h (100 = growth as untreated, 0 = no growth, -100 = all killed)). Conditions: 10 µM.

**Q.** For Clc1ccc(Nc2ccnc(NCCCNc3ccnc4cc(Cl)ccc34)n2)cc1, which growth is on record?
**A.** The growth was -81.1% (active).

**Q.** Oc1[nH]c2cc(Cl)ccc2c1/C=c1/ccc2c(c1)N=C(c1cc(F)cc(F)c1)N=2 was tested. Which growth did it give?
**A.** The growth was 13.5% (inactive).

**Q.** How did the growth turn out when CSc1nn(-c2ccccc2)c2ncnc(Oc3ccccc3)c12 was run?
**A.** The growth was 101% (inactive).

**Q.** How did the growth turn out when Cc1cc2c(C)c3cc(C)c(N)cc3nc2cc1N was run?
**A.** The growth was 39.5% (inactive).

**Q.** CCOC(=O)C1(CC(C)C)CCOC1=O (stereo not drawn) was tested. Which growth did it give?
**A.** Its growth is 99.5% (inactive).

**Q.** Which growth does the source give for COc1ccc(Nc2cc(C)nc(NCCCNc3ccnc4cc(Cl)ccc34)n2)cc1 here?
**A.** The growth was -78.8% (active).

**Q.** How did the growth turn out when CCCCCCCCCCCCCCCC(=O)OC1[C@@H](OC(=O)CCCCCCCCCCCCCCC)[C@@H](C(=O)N[C@@H](CCCCN)C(=O)OC)O[C@H]1n1cnc2c(=O)[nH]c(NC(=O)C(C)C)nc21 (stereo partly drawn) was run?
**A.** The growth was 108% (inactive).

**Q.** With COc1cc(Nc2ccnc(NCCNc3ccnc4cc(Cl)ccc34)n2)cc(OC)c1 as the molecule, how does the growth read?
**A.** Its growth is 39.9% (inactive).

**Q.** For Cc1cc(Nc2ccc(Cl)cc2)nc(NCCCNc2ccnc3cc(Cl)ccc23)n1, which growth is on record?
**A.** The growth was -68.2% (active).

**Q.** COc1cc2cc3c(nc2cc1OC)CCN3Cc1ccc(NC(=O)Nc2cc(C(F)(F)F)cc(C(F)(F)F)c2)cc1 was tested. Which growth did it give?
**A.** Its growth is 69.6% (inactive).

**Q.** For CC(C)=CCc1cc(O)cc2c1OC(C=C(C)C)C1=C2C(=O)C2=C(NCCS2(=O)=O)C1=O (stereo not drawn), which growth is on record?
**A.** Its growth is 45.9% (inactive).

**Q.** With CC(C)=CCc1cc(O)cc2c1OC(C=C(C)C)C1=C2C(=O)C2=C(C1=O)S(=O)(=O)CCN2 (stereo not drawn) as the molecule, how does the growth read?
**A.** Its growth is 85.5% (inactive).

**Q.** Which growth does the source give for COc1ccc(Nc2ccnc(NCCNc3ccnc4cc(Cl)ccc34)n2)cc1 here?
**A.** Its growth is 46.1% (inactive).
